HCV inh – blocks hepatitis C virus; Huh7.5.1 HCVcc-Cre infection, luciferase reporter, 44 h; Potency, µM (highest dose often 41.8 µM), without a hit: at the top dose activity change, negative = inhibition, most hits filed as inhibitors; 340,000 tested, 3.4% active; AID 651820; active = well fitted inhibition curve with a large enough effect; inconclusive = small, poorly fitted or top-dose-only effect, or another doubt; inactive = no such curve, though single readings can be large or run the other way; note: potency is the fitted concentration of half-maximal effect
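Cells seeded at 1,000/well and cultured 4 h, then compounds added followed by HCVcc-Cre virus (~0.5 moi). After 44 h further culture, luciferase substrate was added, plates held 15 min at room temperature, and luminescence read for 15 sec.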
VACV mCherry inh – inhibitors of vaccinia virus infection (mCherry reporter signal); Vaccinia virus mCherry reporter infection, fluorescence; Potency, µM (highest dose often 36.5 µM), for inactives: top-dose activity change, negative = inhibition, usual class: inhibitors; 310,000 tested, 0.63% active; calls by dose curve; tested in A549 cells; note: potency is the fitted concentration of half-maximal effect; nearly all actives have a fitted effect of over 35% in size
HCMV inh – human cytomegalovirus inhibition; HFF cells, HCMV-luciferase reporter, 72 h; hits give low values; activity change, negative = inhibition, % at 57.5 µM; 410,000 tested, 4.5% active; AID 1259415; in the data active = activity change below about -60%; inconclusive = no clear call, values can overlap the other calls; inactive = above about -39%
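Inhibition of viral replication was scored as loss of reporter luminescence in HFFs infected with HCMV-luciferase (MOI 1 PFU/cell) for 72 h; compounds tested at 2 doses, normalized to buffer and Salinomycin controls.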
FMDV antiviral – antivirals against foot and mouth disease virus | Potency, µM (titrated, usually from 57.9 µM), for the others: at the top dose activity change, negative = inhibition, usual class: inhibitors | 410,000 tested, 1.2% active | FMDV antiviral cell-based qHTS; calls by dose curve; tested in HEK293T cells; note: read-out not given here; potency is the fitted concentration of half-maximal effect; nearly all actives have a fitted effect of over 45% in size
Vaccinia Venus – inhibitors of vaccinia virus (Venus reporter); Vaccinia virus Venus reporter expression, fluorescence; Potency, µM (titrated, usually from 36.5 µM), for inactives: at the top dose activity change, negative = inhibition, most hits filed as inhibitors; 330,000 tested, 0.46% active; calls by dose curve; tested in A549 cells; note: potency is the fitted concentration of half-maximal effect; nearly all actives have a fitted effect of over 30% in size
Active calls of the source: *; i = inactive; ? = inconclusive; / = not tested or not shown. Most compounds without a hit are left out; they make up all but 7.3% or so of the library. % is set by controls: 0 for no effect and ±100 for the full control effect.

SMILES	HCV inh	VACV mCherry inh	HCMV inh	FMDV antiviral	Vaccinia Venus
O=C(Cn1nc2ccccc2n1)N/N=C/c1cc([N+](=O)[O-])ccc1O	?	-2.1%	10.7	-13.2%	-18.7%
COc1ccc(N2CCN(c3oc(COc4ccccc4)nc3C#N)CC2)cc1	-19.2%	-21.9%	-17.5	-4.2%	-15.2%
CNC(=O)c1cc2c(-c3ccccc3)nn(C)c2s1	-18.1%	-3.2%	-28.4	?	-29.7%
Cc1c(C(=O)N2CCN(c3ccc(F)cc3)CC2)sc2ncnc(N3CCN(c4ccccn4)CC3)c12	?	-13.7%	-80.7*	?	?
O=C(Nc1ccn(Cc2cccc3ccccc23)n1)c1cccnc1	?	-11.1%	-74.7*	?	?
O=[N+]([O-])c1cc(S(=O)(=O)NCCCN2CCOCC2)ccc1Cl	10µM*	-23.1%	-34.6	-5.3%	-22.6%
N#Cc1c(C#N)c(SSc2c(C#N)c(C#N)c(N)n2-c2ccccc2)n(-c2ccccc2)c1N	?	-10.6%	-4.3	39.8µM*	-0.3%
Cc1c(C)c2cc3c(c(C)c2oc1=O)OCN(CCc1ccccc1)C3	/	-14.7%	14.8	-6.4%	0.4%
C(=C\c1ccccc1)/CN1CCN(c2ncnc3c2oc2ccccc23)CC1	?	/	-72.7*	20µM*	/
CCCCN1C(=O)/C(=C2/Sc3ccccc3N2C)S/C1=N\c1ncn[nH]1	-14.1%	/	-78.4*	-22.6%	/
Brc1ccc2[nH]c3c(N4CCc5ccccc5C4)ncnc3c2c1	3.55µM*	/	/	0.0%	/
CC1(C)CC2(C)OC(=N)C1(C#N)C2(C#N)C#N (stereo not drawn)	-5.8%	i	26.4	22.4µM*	-16.9%
CC(C)S(=O)(=O)c1csc(C(=O)Nc2ccc(F)cc2)c1N	3.16µM*	?	72.0	?	-20.8%
COC(=O)[C@@H](NC(=O)N1CCC(Cc2ccccc2)CC1)C(C)C	-7.5%	i	-29.3	-7.0%	-1.9%
COc1nc(OC)nc(Oc2ccc(Cl)cc2[N+](=O)[O-])n1	?	i	19.2	-16.9%	-3.7%
COc1ccc(S(=O)(=O)N2CCc3ccccc32)cc1C(=O)NC1(C)CCS(=O)(=O)C1 (stereo not drawn)	-16.1%	/	0.0	-2.5%	/
COc1ccc(OCCn2c(=N)n(CCO)c3ccccc32)cc1	-13.9%	-19.9%	-10.3	-26.7%	-7.9%
CCc1cc(-c2nnn(-c3cc(C(C)C)ccc3C)c2CC)ccc1-c1cn(CCc2c[nH]c3ccccc23)nn1	/	?	-32.5	?	-29.0%
Cc1nc2ccccc2c(=O)n1-c1cc([N+](=O)[O-])cc([N+](=O)[O-])c1	?	/	-30.3	-12.1%	/
CC1OC(O[C@@H]2C(O)CC(O[C@@H]3C(O)C[C@@H](OC4CC[C@]5(C)[C@H](CC[C@H]6[C@@H]5CC[C@]5(C)C(C7=CC(=O)OC7)C(O)C[C@@]65O)C4)OC3C)OC2C)CC(O)C1O (stereo partly drawn)	/	?	/	-28.8%	?
C=CCN1C(c2ccc(Br)cc2)=CS/C1=C(\C#N)c1nnc(N2CCOCC2)n1-c1ccccc1	-22.5%	-2.5%	-7.7	?	-0.2%
COc1ccc(Br)cc1CN(C)CC(=O)Nc1c(Cl)cccc1Cl	6.0%	-14.4%	-61.0*	-5.0%	-12.4%
Cc1c(C(=O)NCc2ccco2)sc2nc(-c3ccccc3)cn12	10µM*	-12.7%	18.2	8.6%	?
O=C(c1ccc(F)cc1)N1CCC(C(=O)N2CCN(Cc3ccc4c(c3)OCO4)CC2)CC1	?	i	-1.5	-24.1%	-20.4%
O=C(CCN1C(=O)/C(=C/C=C/c2ccccc2)SC1=S)Nc1ccccn1	11.1%	i	-64.8*	-11.1%	-3.4%
SMILES	HCV inh	VACV mCherry inh	HCMV inh	FMDV antiviral	Vaccinia Venus
O=C(c1cc(C(=O)NCc2ccccc2)c(=O)n(Cc2ccccc2)c1)c1cc(Cl)ccc1O	?	-20.6%	-2.2	-1.1%	?
O=C(c1cnn2c1NC(=C1CC1)C=C2C(F)F)N1CCc2ccccc21	/	-7.3%	/	/	-20.8%
COc1ccc(NC(=O)Cn2c(SCc3ccc(F)cc3)nc3cccnc32)cc1OC	/	-24.7%	-16.3	2.2%	-19.0%
Cc1c2cnn(CC(=O)NCCN3CCOCC3)c(=O)c2c(C)n1Cc1ccc(F)cc1	12.1%	i	-72.3*	0.3%	-3.9%
COc1ccc(-c2oc3ccc(N4CCOCC4)cc3c2C#CCO)cc1	?	5.62µM*	-67.0*	28.2µM*	?
Fc1ccc(Nc2cccc3nccnc23)cc1	?	i	-63.6*	16.5%	-14.0%
CCC1=C/C(=C/c2sc3ccccc3[n+]2CC)CC(C)(C)C1	?	-4.0%	-39.8	?	-10.5%
O=C(NN1C(=O)c2ccc(-c3ccc4c(c3)C(=O)N(NC(=O)c3cccnc3)C4=O)cc2C1=O)c1cccnc1	4.2%	-15.7%	-77.5*	1.4%	-15.0%
O=C1NC(=O)N(c2ccccc2F)C(=O)/C1=C/c1cn(CC(=O)N2CCOCC2)c2ccccc12	-6.1%	i	1.9	22.4µM*	-12.0%

High-throughput results: PubChem BioAssay, National Center for Advancing Translational Sciences (NCATS)
